From PubChem BioAssay (EPA / NIEHS)
Results filed as inconclusive are left out. Calls of active or inactive are those of the source. The calls were made as follows: active = hit-call score of the fitted dose curve at least 0.9, where 1 is the maximum; inconclusive = response in the unintended direction; inactive = score below 0.9.

Legend:
[1] = TOX21_p53_BLA_p2_viability: Viability Assessment in the Tox21 HCT-116 p53 Agonism Beta-lactamase Assay, Phase 2 (AID 2283591);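 also: actives lower the ATP signal meaning cytotoxicity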
Procedure, shortened: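 HCT-116 p53-bla cells (4000/well) rested 5 h at 37C, then received compounds in DMSO (217-fold dilution) for 16 h at 37C, 5% CO2. After the CCF4 read, CellTiter-Glo was added; ATP luminescence was read after 30 min at room temperature.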

[2] = target: Cellular tumor antigen p53 (Homo sapiens) (UniProt P04637); test: TOX21_p53_BLA_p2_ratio: Tox21 HCT-116 p53 Agonism Beta-lactamase Assay, Ratio, Phase 2 (AID 2283592)
Cellular tumor antigen p53 (Homo sapiens), sequence (P04637 whole entry, looked up): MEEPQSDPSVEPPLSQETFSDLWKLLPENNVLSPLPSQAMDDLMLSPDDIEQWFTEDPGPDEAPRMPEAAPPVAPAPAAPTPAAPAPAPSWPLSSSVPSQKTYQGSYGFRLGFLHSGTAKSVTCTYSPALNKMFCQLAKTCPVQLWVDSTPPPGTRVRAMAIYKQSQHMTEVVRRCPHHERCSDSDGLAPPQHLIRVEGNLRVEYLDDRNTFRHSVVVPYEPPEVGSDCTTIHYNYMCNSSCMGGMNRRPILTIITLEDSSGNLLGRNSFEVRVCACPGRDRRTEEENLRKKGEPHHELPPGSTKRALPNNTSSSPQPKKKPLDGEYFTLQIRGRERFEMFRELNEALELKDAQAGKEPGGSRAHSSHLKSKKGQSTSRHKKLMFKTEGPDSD
Procedure, shortened: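 An inducible beta-lactamase reporter in HCT116 cells signals p53 pathway activation. After 16 h chemical exposure at 37C, cells load CCF4-AM substrate for 2 h at room temperature; activity is the cleaved/uncleaved emission ratio relative to DMSO.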

[3] = TOX21_p53_BLA_p3_viability: Viability Assessment in the Tox21 HCT-116 p53 Agonism Beta-lactamase Assay, Phase 3 (AID 2283593);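 also: cells exposed to compound for 16 h before reading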
Procedure, shortened: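 HCT-116 cells (4000/well) rested 5 h at 37C, then got DMSO compounds by pin tool (217-fold dilution) for 16 h at 37C, 5% CO2. After the bla read, CellTiter-Glo was added and luminescence read at 30 min, room temperature.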

[4] = target: Cellular tumor antigen p53 (Homo sapiens) (UniProt P04637); test: TOX21_p53_BLA_p3_ratio: Tox21 HCT-116 p53 Agonism Beta-lactamase Assay, Ratio, Phase 3 (AID 2283596)
Procedure, shortened: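 HCT116 p53-bla cells (4000/well) given compound in DMSO (217-fold dilution) after 5 h, incubated 16 h at 37C. CCF4-AM substrate 2 h at room temperature; 460/530 nm emission ratio, gain fitted against DMSO.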

[5] = TOX21_p53_BLA_p4_viability: Viability Assessment in the Tox21 HCT-116 p53 Agonism Beta-lactamase Assay, Phase 4 (AID 2283597);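 also: hits lower the luminescence signal meaning cytotoxicity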
Procedure, shortened: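 Compound exposure of HCT116 cells lasts 16 h at 37C, 5% CO2, with DMSO stocks diluted 217-fold. Cellular ATP is then quantified by CellTiter-Glo luminescence after 30 min at room temperature.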

[6] = target: Cellular tumor antigen p53 (Homo sapiens) (UniProt P04637); test: TOX21_p53_BLA_p5_ratio: Tox21 HCT-116 p53 Agonism Beta-lactamase Assay, Ratio, Phase 5 (AID 2283599)
Procedure, shortened: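 HCT-116 cells carrying a p53-inducible beta-lactamase reporter were seeded at 4000 cells/well and dosed after 5 h with compound in DMSO (217-fold dilution). After 16 h at 37C, CCF4-AM substrate was added for 2 h, and the 460/530 nm emission ratio was scored as gain-of-signal versus DMSO.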

[7] = target: Cellular tumor antigen p53 (Homo sapiens) (UniProt P04637); test: TOX21_p53_BLA_p4_ratio: Tox21 HCT-116 p53 Agonism Beta-lactamase Assay, Ratio, Phase 4 (AID 2283601)
Procedure, shortened: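 HCT116 cells carrying an inducible beta-lactamase reporter were plated at 4000 cells/well, rested 5 h, then exposed to compounds in DMSO (217-fold dilution) for 16 h at 37C. CCF4-AM substrate was loaded 2 h at room temperature; 460/530 nm emission ratio scored gain-of-signal versus DMSO.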

Row | Structure (SMILES) | outcome [1] | outcome [2] | outcome [3] | outcome [4] | outcome [5] | outcome [6] | outcome [7] | AC50 [5] | AC50 [7] | AC50 [2]
1 | Nc1nc2[nH]cc(CCc3ccc(C(=O)N[C@@H](CCC(=O)O)C(=O)O)cc3)c2c(=O)[nH]1 | inactive | inactive | inactive | inactive | inactive | inactive | inactive |  |  | 
2 | C[N+]1(C)CCCC(OC(=O)C(O)(c2ccccc2)c2ccccc2)C1 (stereo not drawn) | inactive | inactive | inactive | inactive | inactive | inactive | inactive |  |  | 
3 | Cc1ccsc1/C=C/C1=NCCCN1C | inactive | inactive | inactive | inactive | inactive | inactive | inactive |  |  | 
4 | CN(C)C(=O)Oc1cccc([N+](C)(C)C)c1 | inactive | inactive | inactive | inactive | inactive | inactive | inactive |  |  | 
5 | CCCCCCCCCCCCCCCC(=O)OC[C@H](COP(=O)([O-])OCC[N+](C)(C)C)OC(=O)CCCCCCCCCCCCCCC | inactive | inactive | inactive | inactive | inactive | inactive | inactive |  |  | 
6 | CCCCC[C@H](O)/C=C/[C@@H]1[C@H]2C/C(=C/CCCC(=O)O)O[C@H]2C[C@H]1O | inactive | inactive | inactive | inactive | inactive | inactive | inactive |  |  | 
7 | C[C@@H]1CCC[C@H](C)N1 | inactive | inactive | inactive | inactive | inactive | inactive | inactive |  |  | 
8 | C#C[C@]1(O)CC[C@H]2[C@@H]3CCC4=C/C(=N/O)CC[C@@H]4[C@H]3CC[C@@]21CC | inactive | inactive | inactive | inactive |  | inactive | inactive | 38.1 µM (active) |  | 
9 | CC(C)(S)C(=O)N[C@@H](CS)C(=O)O | inactive | inactive | inactive | inactive | inactive | inactive | inactive |  |  | 
10 | O=C(C=Cc1ccc(O)c(O)c1)O[C@@H]1C[C@@](OC(=O)C=Cc2ccc(O)c(O)c2)(C(=O)O)C[C@@H](O)[C@@H]1O | inactive | inactive | inactive | inactive | inactive | inactive | inactive |  |  | 
11 | Cc1ccc2c(ccc3ccccc32)c1 | inactive | inactive | inactive | inactive | inactive | inactive | inactive |  |  | 
12 | CCc1cccc(N(C)C(N)=Nc2cccc3ccccc23)c1 | inactive | inactive | inactive | inactive | inactive | inactive | inactive |  |  | 
13 | C1COC(NC(C2CC2)C2CC2)=N1 | inactive | inactive | inactive | inactive | inactive | inactive |  |  | 39.6 µM (active) | 
14 | Cc1ncc(C[n+]2csc(CCOP(=O)(O)OP(=O)(O)O)c2C)c(N)n1 | inactive | inactive | inactive | inactive | inactive | inactive | inactive |  |  | 
15 | O=Cc1cc2ccccc2o1 | inactive | inactive | inactive | inactive | inactive | inactive | inactive |  |  | 
16 | COc1cc(C(=O)N2CCOCC2)cc(OC)c1OC | inactive | inactive | inactive | inactive | inactive | inactive | inactive |  |  | 
17 | O=C(O)CCc1nc2ccccc2[nH]1 | inactive | inactive | inactive | inactive | inactive | inactive | inactive |  |  | 
18 | CC[C@H]1OC(=O)[C@H](C)[C@@H](O[C@H]2C[C@@](C)(OC)[C@@H](O)[C@H](C)O2)[C@H](C)[C@@H](O[C@@H]2O[C@H](C)C[C@H](N(C)C)[C@H]2O)[C@](C)(OC)C[C@@H](C)C(=O)[C@H](C)[C@@H](O)[C@]1(C)O | inactive | inactive | inactive | inactive | inactive | inactive | inactive |  |  | 
19 | COc1cccc(O)c1O | inactive | inactive | inactive | inactive | inactive | inactive | inactive |  |  | 
20 | O=C(OCC1CO1)C1CCCCC1C(=O)OCC1CO1 (stereo not drawn) | inactive |  | inactive | inactive | inactive | inactive | inactive |  |  | 61 µM (active)
21 | OCC(O)CS (stereo not drawn) | inactive | inactive | inactive | inactive | inactive | inactive | inactive |  |  | 
22 | CCN1CCCC1CNC(=O)c1cc(S(=O)(=O)CC)ccc1OC (stereo not drawn) | inactive | inactive | inactive | inactive | inactive | inactive | inactive |  |  | 
23 | O=C(c1ccccc1)c1cc(Cl)ccc1O | inactive | inactive | inactive | inactive | inactive | inactive | inactive |  |  | 
24 | O=C(CO)[C@@H](O)[C@H](O)[C@@H](O)C(=O)O | inactive | inactive | inactive | inactive | inactive | inactive | inactive |  |  | 
